According to PubChem BioAssay AID540259 (Broad Institute, 2011):
Entries with a potency or affinity are not part of this list. Active and inactive are the calls of the source.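 The calls were made as follows: active = cell killing, meaning signal decrease, with fitted half-maximal dose at or below ten times the top valid tested dose; inconclusive = poor fit, or flat curve with 30 to 70% signal loss; inactive = the rest.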

Assay: HeLa cell cytotoxicity, dose response, cytotoxicity control for MITF activator project, CellTiter-Glo luminescence, cherry-pick samples (AID 540259)
Details: HeLa viability, CellTiter-Glo ATP luminescence, 24 h; series mostly up to 35 µM

SMILES | outcome
Cc1nn(CC(C)C)c(Cl)c1C(=O)NC1CCC(C)CC1 (stereo not given) | inactive
COc1ccc(-c2cc(=NCCC(=O)O)c3cc(C)ccc3o2)cc1 | inactive
CN1C(=O)NC(=O)C(C)(C2=CCCCC2)C1=O (stereo not given) | inactive
CC(Cc1ccccc1)/[N+]([O-])=C\c1ccc(C(F)(F)F)cc1 (stereo not given) | inactive
O=C1C(=O)N(c2ccccc2)P(=O)(N(CCCl)CCCl)N1c1ccccc1 | inactive
